Measured values: PubChem BioAssay AID485346 (Sanford-Burnham Center for Chemical Genomics, 2010)
Hit rate of the full screen: of about 330,000 compounds, about 10,000 (3%) were called active. The entries come from a sample that favours actives as a whole. Values without a mark were called inactive.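 The calls were made as follows: active = inhibition of at least 50% at 8 µM in the primary screen; inactive = the rest.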

These compounds were tested against Protein Mdm4 (Homo sapiens) + E3 ubiquitin-protein ligase Mdm2 (Homo sapiens) (UniProt O15151+Q00987) (assay: disruptors of Mdm2/MdmX RING complex – cell-based, luminescence, split luciferase, SaOS-2, uHTS, primary screen (AID 485346)). Details: SaOS-2 split-luciferase Mdm2/MdmX complementation, at 8 µM, hits give high values.
Sequence of Protein Mdm4 (Homo sapiens) + E3 ubiquitin-protein ligase Mdm2 (Homo sapiens) (O15151 whole entry, looked up): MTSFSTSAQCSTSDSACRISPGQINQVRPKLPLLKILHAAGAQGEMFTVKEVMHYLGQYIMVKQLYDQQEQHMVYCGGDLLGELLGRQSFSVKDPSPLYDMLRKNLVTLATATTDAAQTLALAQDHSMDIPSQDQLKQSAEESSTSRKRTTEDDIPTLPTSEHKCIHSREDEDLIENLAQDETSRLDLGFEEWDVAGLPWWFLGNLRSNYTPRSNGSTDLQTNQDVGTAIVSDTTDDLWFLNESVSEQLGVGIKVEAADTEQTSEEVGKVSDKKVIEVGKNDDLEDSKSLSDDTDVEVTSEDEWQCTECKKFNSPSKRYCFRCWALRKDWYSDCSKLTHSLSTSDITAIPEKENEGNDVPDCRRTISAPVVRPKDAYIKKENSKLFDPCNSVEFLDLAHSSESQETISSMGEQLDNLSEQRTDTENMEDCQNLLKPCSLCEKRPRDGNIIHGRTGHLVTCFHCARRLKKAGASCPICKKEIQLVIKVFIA
Sequence of Protein Mdm4 (Homo sapiens) + E3 ubiquitin-protein ligase Mdm2 (Homo sapiens) (Q00987 whole entry, looked up): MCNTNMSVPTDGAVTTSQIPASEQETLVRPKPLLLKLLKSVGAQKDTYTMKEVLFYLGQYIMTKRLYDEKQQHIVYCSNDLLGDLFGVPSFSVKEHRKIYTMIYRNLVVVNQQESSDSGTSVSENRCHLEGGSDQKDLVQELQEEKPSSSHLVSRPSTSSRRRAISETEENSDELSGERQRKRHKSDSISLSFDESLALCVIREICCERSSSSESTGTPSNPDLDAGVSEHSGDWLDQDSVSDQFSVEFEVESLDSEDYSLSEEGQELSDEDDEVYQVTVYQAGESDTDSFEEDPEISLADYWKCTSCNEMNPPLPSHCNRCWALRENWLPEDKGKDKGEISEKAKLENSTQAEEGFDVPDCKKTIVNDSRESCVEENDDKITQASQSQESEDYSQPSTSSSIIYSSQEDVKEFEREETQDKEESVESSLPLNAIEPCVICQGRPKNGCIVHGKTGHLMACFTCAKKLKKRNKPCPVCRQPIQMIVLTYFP
Compound `CCCN(CCC)S(=O)(=O)c1ccc(C(=O)NNC(=O)c2cc(OC)c(OC)c(OC)c2)cc1` has an inhibition of -7.78%.
Compound `COc1ccc(C2c3[nH]c4ccccc4c3C[C@H]3C(=O)N(CC(C)C)CC(=O)N23)c(OC)c1` (stereo partly drawn) has an inhibition of 13.6%.
With `CCCCn1c(N)c(N(CC(C)C)C(=O)c2ccc(Br)o2)c(=O)[nH]c1=O` the inhibition was 25.9%.
For `Cc1[nH]nc(-c2ccc(OCc3cnn(-c4ccccc4)c3)cc2O)c1Oc1ccc(Cl)cc1`, the inhibition was 68.4% (active).
Work on `CC(C)(C)C(=O)NC1CC2CCCC(C1)N2C(=O)Nc1ccccc1F` (stereo not drawn) yielded an inhibition of -1.01%.
`CNC(=O)C1CC(=O)N(c2ccc(OCC(=O)Nc3ccccc3C)cc2)C1` (stereo not drawn) gave an inhibition of 10.1%.
With `Cn1c(=O)n(C)c2cc(C(=O)Nc3ccc4c(c3)OCO4)ccc21` the inhibition was 60.2% (active).
Compound `COc1ccc(S(=O)(=O)N(CC(=O)NCc2ccco2)c2ccc(F)cc2)cc1` has an inhibition of 10.5%.
With `CC1CC(=O)Nc2ccccc2N1C(=O)COc1ccc2cc(Br)ccc2c1` (stereo not drawn) the inhibition was 20%.
Compound `COc1ccc(-c2[nH]ncc2CN(C)Cc2c(C)n[nH]c2C)c(OC)c1` has an inhibition of 15.3%.
Compound `Cc1ccc(OCC(=O)OC(C)CN(C)Cc2ccccc2)cc1` (stereo not drawn) has an inhibition of -13.3%.
Compound `Cc1cccc(CNS(=O)(=O)c2ccc(-c3cnc(C4CC4)o3)cc2)c1` has an inhibition of 35.8%.
Work on `Nc1nnn(CC(=O)N/N=C/c2ccccc2)n1` yielded an inhibition of 14.3%.
With `CO[C@@H]1[C@@H](OC(N)=O)[C@@H](O)C(Oc2ccc3c(O)c(NC(=O)c4ccc(O)c(CC=C(C)C)c4)c(=O)oc3c2C)OC1(C)C` (stereo partly drawn) the inhibition was 20.1%.
`CC1(c2ccccc2)NC(=O)N(CC(=O)N2CC(=O)Nc3ccccc32)C1=O` (stereo not drawn) was tested, and the inhibition was -7.07%.
`CCOC(=O)c1ccccc1NC(=O)CSc1nc2ccccc2c(=O)[nH]1` showed an inhibition of 10.1%.
`Cc1ccc(N2CC(C(=O)NCCS(=O)(=O)N3CCN(c4ccccc4)CC3)CC2=O)cc1` (stereo not drawn) was tested, and the inhibition was 37.2%.
With `Cc1ccc(S(=O)(=O)N2[C@@H](c3ccc(Br)cc3)C(C(=O)O)=C[C@H]2CC2CCCC2)cc1` the inhibition was 30.4%.
`CCCn1c(C)cc(-c2csc(NC(=O)CCc3nc4ccccc4c(=O)[nH]3)n2)c1C` showed an inhibition of 13.7%.
`CN1CCN(CCCNC(=O)c2ccc(/C=C3\Oc4ccccc4N(Cc4ccc(Cl)cc4)C3=O)cc2)CC1` was tested, and the inhibition was 99.3% (active).
With `O=C(Nc1nnc(-c2ccco2)o1)c1ccc(S(=O)(=O)N2CCOCC2)cc1` the inhibition was -9.19%.
Compound `Cc1ccc(NC(=O)/C(=C/c2ccc([N+](=O)[O-])cc2)NC(=O)c2ccccc2)cc1` has an inhibition of 17.1%.
With `Cc1ccc(NC(=S)NC(=O)c2ccc(-c3ccccc3)cc2)cc1` the inhibition was 12.8%.
`CCN(Cc1ccncc1)C(=O)CCc1ccccc1` gave an inhibition of 16.5%.
`O=S(=O)(c1ccccc1)N1CCC(c2ccccc2)CC1` showed an inhibition of -19.7%.
For `Cc1cccc(C(=O)NCC(=O)OCC(=O)N2CC3(C)CC2CC(C)(C)C3)c1` (stereo not drawn), the inhibition was -13.6%.
`Cc1cccc(NC(=S)NCCN(C2CCCCC2)C2CCCC2)c1` gave an inhibition of 44.3%.
`COc1ccc(/C=C/c2nnc(NC(=O)C(C)C)s2)cc1` gave an inhibition of 18.7%.
`COC(=O)[C@@H]1C[C@@]2(O)[C@@H](O)[C@@H](O)[C@@H](O)C[C@H]2N1Cc1ccc(C)s1` showed an inhibition of 10.5%.
`NS(=O)(=O)c1ccc(N=Nc2c(O)[nH]c3ccc(Br)cc23)cc1` was tested, and the inhibition was 53.6% (active).
For `CCc1ccc(N(CC)c2ncnc3nc[nH]c23)cc1`, the inhibition was 63% (active).
In the case of `CCn1c(/C=C/Nc2ccccc2)[n+](CC)c2ccc(C(=O)OCC(F)(F)F)cc21`, the inhibition is reported as 50.7% (active).
`Cc1c(C)n(Cc2ccc(Cl)cc2)c2ccc(C(=O)NCCCN3CCOCC3)cc12` gave an inhibition of 45.2%.
In the case of `CCOc1ccc(S(=O)(=O)Nc2cccc(C(=O)NCC3(N4CCCCC4)CCCCC3)c2)cc1`, the inhibition is reported as 66.6% (active).
Work on `Cc1cc(C(=O)N/N=C\C(Br)=C\c2ccccc2)c(C)o1` yielded an inhibition of -18.5%.
`CC(=O)c1cc(NC(=O)c2ccccc2)c(=O)oc1/C=C/N(C)C` was tested, and the inhibition was -7.04%.
`COc1ccc(-n2c(O)c(C=NCC(c3ccco3)N3CCCC3)c3ccccc3c2=O)cc1OC` (stereo not drawn) gave an inhibition of 15.6%.
Work on `O=C(NCc1ccccc1CN1CCCC1)C1CCN(S(=O)(=O)c2ccc(Cl)cc2)CC1` yielded an inhibition of 3.2%.
`CC1CCN(C(=O)c2cccc(S(=O)(=O)N3CCCc4ccccc43)c2)CC1` showed an inhibition of 16.9%.
For `CC1CCN(CC(=O)Nc2nccs2)CC1`, the inhibition was 32.3%.
In the case of `CN(C)/C=C(/C(=O)c1ccccc1Cl)S(C)(=O)=O`, the inhibition is reported as -2.89%.
For `CCCCn1nc(C(=O)Nc2cccc(C(=O)NC3CC3)c2)c2ccccc2c1=O`, the inhibition was -19.3%.
With `O=[N+]([O-])c1ccccc1S(=O)(=O)Nc1cccc2cccnc12` the inhibition was 94.5% (active).
For `COc1ccc(/C=C/C(=O)Nc2ccc(C34CC5CC(CC(O)(C5)C3)C4)cc2)cc1OC`, the inhibition was 59.1% (active).
`CCN(CC)CCCNC(=O)CCc1ccccc1` showed an inhibition of 27.2%.
For `Cc1cccc(-n2c(C)cc(/C=N/NC(N)=S)c2C)c1`, the inhibition was -13.2%.
`CCOC(=O)/C(C#N)=C\c1c(C)cc(C)c(COC(C)=O)c1C` showed an inhibition of 14.2%.
`Cc1nnc(NC(=O)Nc2ccc(Cl)c(Cl)c2)s1` was tested, and the inhibition was 95.2% (active).
With `C=CCO/N=C(\C)c1c(O)c(C)c(-c2ccccc2)n(-c2ccccc2)c1=O` the inhibition was 9.07%.
For `C/C(=N\OCC(=O)O)c1ccc(Cl)cc1`, the inhibition was -3.73%.
`CCN(CCCNC(=O)CCn1c(=O)[nH]c2ccsc2c1=O)c1ccccc1` gave an inhibition of 0.795%.
Compound `CCC1CO/C(=C(\C(=C(Cl)Cl)N2CCOCC2)[N+](=O)[O-])N1` (stereo not drawn) has an inhibition of 4.94%.
In the case of `COc1ccc(C2=Nn3c(nnc3-c3ccccc3OC)SC2)cc1OC1CCCC1`, the inhibition is reported as 88.2% (active).
`Cc1cc2cc3c(cc2nc1SCC(=O)Nc1c(C)cccc1C)CCC3` was tested, and the inhibition was 56.1% (active).
Compound `Cc1cccc(C(=O)OC(C)C(=O)NC2CCCc3ccccc32)c1O` (stereo not drawn) has an inhibition of 28.3%.
`Cc1[nH]n(-c2ccc([N+](=O)[O-])cc2)c(=O)c1C=NCCN1CCN(C(=O)c2ccccc2F)CC1` was tested, and the inhibition was -5.19%.
`Cc1ccc(-n2cnc3ncnc(-c4ccccc4)c32)cc1` was tested, and the inhibition was 6.32%.
For `CC(O)CN(Cc1ccc(Cl)cc1)CC(C)O` (stereo not drawn), the inhibition was 14.3%.
With `O=c1c(-c2cccc(Cl)c2)c[nH]n1-c1ccccc1` the inhibition was -13.8%.
Compound `O=C(Cc1ccc(-c2ccccc2)cc1)NC(c1ccccc1)c1ccccc1` has an inhibition of 6.83%.
In the case of `CC(Sc1nnc(CNC(=O)c2ccccc2F)n1C)C(=O)Nc1nccs1` (stereo not drawn), the inhibition is reported as -5.88%.
With `O=C(CCC(=O)N1CCCC1)Nc1ccc([N+](=O)[O-])cc1` the inhibition was 8.85%.
`C=CCSc1nnc(NC(=O)c2ccc(NC(C)=O)cc2)s1` was tested, and the inhibition was -18.8%.
With `COc1ccc2cc(C3=CC(=O)C[C@H](c4ccc5c(c4)OCO5)C3)ccc2c1` the inhibition was 3.41%.
`OCC[C@H]1C[C@@H](O)[C@H](O)[C@]2(OCCCc3ccccc32)O1` was tested, and the inhibition was 8.75%.
`Cc1ccc(C(=O)NCCNC(=O)c2cnccn2)cc1` showed an inhibition of 18.3%.
`C=CCC(CC=C)(C(N)=O)c1ccccc1` showed an inhibition of 11.4%.
`O=C1NC(c2cc3c(cc2Cl)OCO3)Oc2ccccc21` (stereo not drawn) showed an inhibition of 2.99%.
`Cc1cccc(NC(=O)NC(=S)NC(=O)c2ccccc2)c1` showed an inhibition of -38.5%.
Work on `COc1ccc(NC(=O)NN2CCN(C)CC2)c(OC)c1` yielded an inhibition of 0.742%.
Work on `COc1cccc(OCc2nnc3n2N=C(c2ccccc2)C(CC(=O)O)S3)c1` (stereo not drawn) yielded an inhibition of -4%.
With `CCOc1ccc2nc(Cl)c(C3CC(c4ccccc4)=NN3C(=O)c3cccs3)cc2c1` (stereo not drawn) the inhibition was 95% (active).
For `Oc1ccccc1N1CCN(c2ncnc3sc(-c4ccccc4)cc23)CC1`, the inhibition was 81.3% (active).
`O=C(Nc1ccc(Cl)cc1)Nc1nnc(/C=C/c2ccccc2)s1` was tested, and the inhibition was 84.4% (active).
For `Cn1ccsc1=NC(=O)c1cc(S(=O)(=O)N2CCOCC2)ccc1Cl`, the inhibition was 28%.
For `O=C(CCCN1C(=O)/C(=C/c2ccco2)SC1=S)Nc1ccccc1`, the inhibition was 68.6% (active).
For `Cc1cc(C)nc(NC(=O)/C=C/c2ccc(Cl)cc2)n1`, the inhibition was 6.82%.
Compound `O=C(CN1C(=O)CCS(=O)(=O)c2ccccc21)NCc1ccc(F)cc1` has an inhibition of 13.2%.
With `Cc1ccc(CNC(=O)CCCNC(=O)c2ccc(Cl)cc2)n1C` the inhibition was 22.5%.
`COC(=O)Cn1cc(/C=C/[N+](=O)[O-])c2ccccc21` was tested, and the inhibition was 23.4%.
With `COc1ccc(N(CC(=O)NC2CCCCCCC2)S(=O)(=O)c2c(C)nn(C)c2C)cc1` the inhibition was -2%.
`Cc1cc2oc(=O)cc(CN3CCN(Cc4ccccc4)CC3)c2cc1C` was tested, and the inhibition was -23.1%.
`CN(CCC#N)c1ncnc2scc(-c3ccccc3)c12` showed an inhibition of 21.2%.
`Cc1cccc(-[n+]2c(-c3cccc(Br)c3)[nH]c3nc4ccccc4nc32)c1` was tested, and the inhibition was 42.8%.
`COc1cccc2cc(C(=O)N3CCN(C(=O)c4ccccc4)CC3)c(=O)oc12` showed an inhibition of 13.1%.
`CC(Oc1ccc2ccccc2c1)C(=O)NNC(=S)NC(=O)c1ccco1` (stereo not drawn) gave an inhibition of 19.6%.
Compound `CCOC(=O)C1CCN(Cc2c(C(=O)N3CCOCC3)nc3c(C)cccn23)CC1` has an inhibition of 15.2%.
Work on `CC(=O)Nc1ccc(/C=C/C(=O)c2ccccc2)cc1` yielded an inhibition of -7.03%.
